From PMC7862700, “An all-to-all approach to the identification of sequence-specific readers for epigenetic DNA modifications on cytosine”

How the values were obtained:
Assay in all cases: DAPPL (digital affinity profiling via proximity ligation, sequencing); 10 mM Tris-HCl pH 7.5, 50 mM NaCl, 1 mM DTT, 4% glycerol, room temperature, 30 min; GST-TFs on glutathione beads, 16-mer random dsDNA library, 0.1% formaldehyde crosslink after washing; high values mean tight binding
FEV = target: T1, FEV (Homo sapiens, UniProt Q99581 1-238); details: protein: recombinant; tags: N-terminal GST; dsDNA, one strand shown
T1 sequence: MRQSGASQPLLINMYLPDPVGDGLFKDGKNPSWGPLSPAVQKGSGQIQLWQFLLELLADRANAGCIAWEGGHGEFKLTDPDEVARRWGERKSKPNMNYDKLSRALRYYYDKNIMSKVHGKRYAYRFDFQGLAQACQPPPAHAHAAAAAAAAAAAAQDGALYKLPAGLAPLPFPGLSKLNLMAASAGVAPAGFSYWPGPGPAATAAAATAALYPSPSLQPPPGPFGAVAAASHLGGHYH
In short: (§1)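 Binding signal is each hexamer's read frequency for a factor divided by its frequency in the tag-only sample. The factors were GST-fused human transcription factors from yeast, captured on glutathione beads, DNA-barcoded and pooled with that sample. Pools were incubated with 200 nmole of a random double-stranded 16-mer DNA library in Tris/NaCl/DTT/glycerol buffer at room temperature for 30 min, then washed, crosslinked with 0.1% formaldehyde, proximity-ligated with BsaI/T4 ligase (1 h, 37 °C), PCR-amplified and sequenced on an Illumina NextSeq500.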

ETV5 = ETV5 (Homo sapiens, UniProt P41161 1-510); details: protein: recombinant; tags: N-terminal GST; dsDNA, one strand shown
In short: as §1

HSF1 = HSF1 (Homo sapiens, UniProt Q00613 1-529); details: protein: recombinant; tags: N-terminal GST; chain copies: 3; dsDNA, one strand shown
In short: as §1

SPIC = target: T2, SPIC (Homo sapiens, UniProt Q8N5J4 1-248); details: protein: recombinant; tags: N-terminal GST; dsDNA, one strand shown
T2 sequence: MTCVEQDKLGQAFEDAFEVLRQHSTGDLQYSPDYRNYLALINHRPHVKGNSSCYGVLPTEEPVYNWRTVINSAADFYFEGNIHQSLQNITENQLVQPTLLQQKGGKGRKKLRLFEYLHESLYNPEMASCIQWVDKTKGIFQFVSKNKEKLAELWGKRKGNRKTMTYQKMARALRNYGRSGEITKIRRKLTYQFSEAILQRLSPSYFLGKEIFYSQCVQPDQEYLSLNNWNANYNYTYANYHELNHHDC
In short: as §1

ELF4 = ELF4 (Homo sapiens, UniProt Q99607 1-663); details: protein: recombinant; tags: N-terminal GST; dsDNA, one strand shown
In short: as §1

ELK4 = target: T3, ELK4 (Homo sapiens, UniProt P28324-2 1-405); details: protein: recombinant; tags: N-terminal GST; dsDNA, one strand shown
T3 sequence: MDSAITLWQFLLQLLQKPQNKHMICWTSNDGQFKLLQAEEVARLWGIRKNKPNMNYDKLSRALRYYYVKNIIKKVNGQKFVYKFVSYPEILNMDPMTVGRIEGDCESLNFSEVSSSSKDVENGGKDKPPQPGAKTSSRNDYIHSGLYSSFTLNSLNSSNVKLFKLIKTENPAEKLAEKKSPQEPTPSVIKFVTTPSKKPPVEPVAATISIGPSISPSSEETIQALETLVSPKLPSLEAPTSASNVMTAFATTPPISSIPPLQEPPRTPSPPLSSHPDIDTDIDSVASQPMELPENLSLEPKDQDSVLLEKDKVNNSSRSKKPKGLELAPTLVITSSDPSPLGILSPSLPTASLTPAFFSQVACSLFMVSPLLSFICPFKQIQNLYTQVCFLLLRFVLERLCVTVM
In short: as §1

ETV2 = target: T4, ETV2 (Homo sapiens, UniProt O00321 1-342); details: protein: recombinant; tags: N-terminal GST; dsDNA, one strand shown
T4 sequence: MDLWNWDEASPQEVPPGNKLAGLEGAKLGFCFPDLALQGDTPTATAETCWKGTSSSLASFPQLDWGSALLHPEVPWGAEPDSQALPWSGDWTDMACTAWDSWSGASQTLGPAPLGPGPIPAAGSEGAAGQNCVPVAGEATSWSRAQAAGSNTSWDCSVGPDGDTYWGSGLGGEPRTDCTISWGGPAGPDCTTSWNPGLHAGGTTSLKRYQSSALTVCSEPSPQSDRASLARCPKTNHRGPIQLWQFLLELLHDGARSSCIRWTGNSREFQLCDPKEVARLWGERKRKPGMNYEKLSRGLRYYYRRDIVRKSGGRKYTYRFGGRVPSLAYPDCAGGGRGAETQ
In short: as §1

ELF3 = target: T5, ELF3 (Homo sapiens, UniProt P78545 1-371); details: protein: recombinant; tags: N-terminal GST; dsDNA, one strand shown
T5 sequence: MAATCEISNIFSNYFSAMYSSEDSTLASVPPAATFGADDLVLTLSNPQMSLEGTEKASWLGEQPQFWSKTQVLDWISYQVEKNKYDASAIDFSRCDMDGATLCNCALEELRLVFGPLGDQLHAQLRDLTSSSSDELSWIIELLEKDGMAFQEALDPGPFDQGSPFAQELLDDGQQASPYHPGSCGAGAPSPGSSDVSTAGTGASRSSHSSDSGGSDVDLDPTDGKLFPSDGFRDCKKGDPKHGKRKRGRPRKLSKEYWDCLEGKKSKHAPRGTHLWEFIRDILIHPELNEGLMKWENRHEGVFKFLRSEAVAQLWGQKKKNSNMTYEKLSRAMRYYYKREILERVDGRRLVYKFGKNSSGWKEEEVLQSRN
In short: as §1

CRX = CRX (Homo sapiens, UniProt O43186 1-299); details: protein: recombinant; tags: N-terminal GST; dsDNA, one strand shown
In short: as §1

ETV1 = ETV1 (Homo sapiens, UniProt P50549 1-477); details: protein: recombinant; tags: N-terminal GST; dsDNA, one strand shown
In short: as §1

ERF = target: T6, ERF (Homo sapiens, UniProt P50548 1-548); details: protein: recombinant; tags: N-terminal GST; dsDNA, one strand shown
T6 sequence: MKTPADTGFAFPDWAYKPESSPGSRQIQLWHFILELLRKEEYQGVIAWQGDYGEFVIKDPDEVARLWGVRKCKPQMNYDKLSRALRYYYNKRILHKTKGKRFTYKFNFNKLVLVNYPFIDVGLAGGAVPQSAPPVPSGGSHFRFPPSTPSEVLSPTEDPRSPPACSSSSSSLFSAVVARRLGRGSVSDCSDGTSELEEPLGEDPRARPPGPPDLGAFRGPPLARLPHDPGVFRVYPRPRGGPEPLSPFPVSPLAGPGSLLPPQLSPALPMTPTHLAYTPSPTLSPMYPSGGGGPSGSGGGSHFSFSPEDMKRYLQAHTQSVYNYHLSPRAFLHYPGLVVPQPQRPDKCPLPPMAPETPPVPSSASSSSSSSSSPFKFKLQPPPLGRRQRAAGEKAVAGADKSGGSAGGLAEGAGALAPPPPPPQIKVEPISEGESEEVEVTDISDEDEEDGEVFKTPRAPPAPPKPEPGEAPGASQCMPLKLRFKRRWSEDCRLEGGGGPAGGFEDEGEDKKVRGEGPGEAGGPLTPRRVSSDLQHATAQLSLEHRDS
In short: as §1

ETV3L = target: T7, ETV3L (Homo sapiens, UniProt Q6ZN32 1-361); details: protein: recombinant; tags: N-terminal GST; dsDNA, one strand shown
T7 sequence: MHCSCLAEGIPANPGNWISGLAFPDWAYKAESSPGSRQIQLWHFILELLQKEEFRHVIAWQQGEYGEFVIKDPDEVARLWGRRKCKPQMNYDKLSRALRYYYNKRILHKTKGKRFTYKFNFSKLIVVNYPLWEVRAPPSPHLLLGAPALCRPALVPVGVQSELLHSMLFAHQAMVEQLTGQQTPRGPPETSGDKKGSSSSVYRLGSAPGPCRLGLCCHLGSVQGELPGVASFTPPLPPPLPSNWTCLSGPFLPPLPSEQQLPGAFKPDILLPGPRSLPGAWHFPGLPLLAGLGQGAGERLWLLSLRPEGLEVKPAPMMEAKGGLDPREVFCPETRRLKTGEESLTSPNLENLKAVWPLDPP
In short: as §1

ETS2 = target: T8, ETS2 (Homo sapiens, UniProt P15036 1-469); details: protein: recombinant; tags: N-terminal GST; dsDNA, one strand shown
T8 sequence: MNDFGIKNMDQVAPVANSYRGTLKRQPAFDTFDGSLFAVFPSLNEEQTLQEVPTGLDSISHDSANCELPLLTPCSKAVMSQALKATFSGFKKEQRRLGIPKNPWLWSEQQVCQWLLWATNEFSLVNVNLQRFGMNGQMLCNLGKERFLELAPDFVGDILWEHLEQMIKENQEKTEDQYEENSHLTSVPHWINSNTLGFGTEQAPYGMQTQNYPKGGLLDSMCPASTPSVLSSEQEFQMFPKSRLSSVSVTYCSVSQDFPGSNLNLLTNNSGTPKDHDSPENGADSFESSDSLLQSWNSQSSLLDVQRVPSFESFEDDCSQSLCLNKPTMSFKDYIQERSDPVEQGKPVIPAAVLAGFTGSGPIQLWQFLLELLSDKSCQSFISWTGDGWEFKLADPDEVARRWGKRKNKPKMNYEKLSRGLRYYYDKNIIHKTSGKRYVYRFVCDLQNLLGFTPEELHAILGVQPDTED
In short: as §1

SPDEF = target: T9, SPDEF (Homo sapiens, UniProt O95238 1-335); details: protein: recombinant; tags: N-terminal GST; dsDNA, one strand shown
T9 sequence: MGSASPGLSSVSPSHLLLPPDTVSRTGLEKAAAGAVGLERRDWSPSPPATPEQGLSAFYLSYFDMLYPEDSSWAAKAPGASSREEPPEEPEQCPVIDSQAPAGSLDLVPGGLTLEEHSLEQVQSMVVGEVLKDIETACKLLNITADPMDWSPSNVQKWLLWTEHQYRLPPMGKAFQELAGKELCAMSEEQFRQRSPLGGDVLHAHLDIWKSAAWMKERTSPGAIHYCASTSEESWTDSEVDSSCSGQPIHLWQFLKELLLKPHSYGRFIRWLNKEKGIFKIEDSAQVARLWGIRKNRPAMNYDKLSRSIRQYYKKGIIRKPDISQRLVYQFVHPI
In short: as §1

ETV7 = target: T10, ETV7 (Homo sapiens, UniProt Q9Y603 1-341); details: protein: recombinant; tags: N-terminal GST; dsDNA, one strand shown
T10 sequence: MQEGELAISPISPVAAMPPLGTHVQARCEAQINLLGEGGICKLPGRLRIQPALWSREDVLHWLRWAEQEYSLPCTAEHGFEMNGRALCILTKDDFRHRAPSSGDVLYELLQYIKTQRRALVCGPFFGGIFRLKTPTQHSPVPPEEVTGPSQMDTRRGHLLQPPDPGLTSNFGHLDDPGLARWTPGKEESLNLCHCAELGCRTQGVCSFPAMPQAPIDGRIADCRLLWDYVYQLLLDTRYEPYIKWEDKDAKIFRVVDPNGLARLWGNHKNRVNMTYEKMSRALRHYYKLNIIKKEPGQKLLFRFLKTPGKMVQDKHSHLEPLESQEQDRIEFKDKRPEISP
In short: as §1

ELF5 = target: T11, ELF5 (Homo sapiens, UniProt Q9UKW6-2 1-255); details: protein: recombinant; tags: N-terminal GST; dsDNA, one strand shown
T11 sequence: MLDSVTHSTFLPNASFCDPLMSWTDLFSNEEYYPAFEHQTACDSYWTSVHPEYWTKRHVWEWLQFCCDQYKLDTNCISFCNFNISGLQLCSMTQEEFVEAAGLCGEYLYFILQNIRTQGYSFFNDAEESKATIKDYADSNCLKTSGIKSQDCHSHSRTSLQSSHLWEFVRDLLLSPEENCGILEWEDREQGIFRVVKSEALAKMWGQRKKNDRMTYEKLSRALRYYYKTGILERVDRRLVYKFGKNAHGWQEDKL
In short: as §1

ETV3 = target: T12, ETV3 (Homo sapiens, UniProt P41162-2 1-143); details: protein: recombinant; tags: N-terminal GST; dsDNA, one strand shown
T12 sequence: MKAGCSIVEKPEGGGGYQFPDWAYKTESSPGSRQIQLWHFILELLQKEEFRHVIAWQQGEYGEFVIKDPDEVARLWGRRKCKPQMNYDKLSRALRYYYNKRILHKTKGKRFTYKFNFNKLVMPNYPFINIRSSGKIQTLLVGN
In short: as §1

ETV6 = ETV6 (Homo sapiens, UniProt P41212 1-452); details: protein: recombinant; tags: N-terminal GST; dsDNA, one strand shown
In short: as §1

Chain of CRX (O43186 whole entry): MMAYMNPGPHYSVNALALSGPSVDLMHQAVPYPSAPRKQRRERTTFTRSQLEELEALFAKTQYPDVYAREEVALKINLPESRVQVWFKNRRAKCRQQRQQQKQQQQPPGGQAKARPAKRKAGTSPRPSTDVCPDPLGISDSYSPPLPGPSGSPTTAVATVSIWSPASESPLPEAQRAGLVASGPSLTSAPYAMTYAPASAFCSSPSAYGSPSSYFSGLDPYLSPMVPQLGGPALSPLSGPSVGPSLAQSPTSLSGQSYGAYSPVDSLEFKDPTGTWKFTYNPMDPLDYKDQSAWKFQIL
Chain of ETV1 (P50549 whole entry): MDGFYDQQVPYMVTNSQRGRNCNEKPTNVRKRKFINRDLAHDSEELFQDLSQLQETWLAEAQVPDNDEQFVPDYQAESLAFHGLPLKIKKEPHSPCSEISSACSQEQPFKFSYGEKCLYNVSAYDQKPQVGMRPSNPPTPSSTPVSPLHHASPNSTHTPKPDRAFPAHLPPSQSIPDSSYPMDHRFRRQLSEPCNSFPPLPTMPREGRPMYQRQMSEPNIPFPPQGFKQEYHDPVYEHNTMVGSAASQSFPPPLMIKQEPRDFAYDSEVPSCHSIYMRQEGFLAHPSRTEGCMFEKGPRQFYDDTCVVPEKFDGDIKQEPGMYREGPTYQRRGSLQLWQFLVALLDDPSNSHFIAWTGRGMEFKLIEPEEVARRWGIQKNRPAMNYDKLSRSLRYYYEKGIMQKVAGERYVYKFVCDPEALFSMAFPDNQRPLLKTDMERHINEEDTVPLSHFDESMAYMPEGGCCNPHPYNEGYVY
Chain of ELF4 (Q99607 whole entry): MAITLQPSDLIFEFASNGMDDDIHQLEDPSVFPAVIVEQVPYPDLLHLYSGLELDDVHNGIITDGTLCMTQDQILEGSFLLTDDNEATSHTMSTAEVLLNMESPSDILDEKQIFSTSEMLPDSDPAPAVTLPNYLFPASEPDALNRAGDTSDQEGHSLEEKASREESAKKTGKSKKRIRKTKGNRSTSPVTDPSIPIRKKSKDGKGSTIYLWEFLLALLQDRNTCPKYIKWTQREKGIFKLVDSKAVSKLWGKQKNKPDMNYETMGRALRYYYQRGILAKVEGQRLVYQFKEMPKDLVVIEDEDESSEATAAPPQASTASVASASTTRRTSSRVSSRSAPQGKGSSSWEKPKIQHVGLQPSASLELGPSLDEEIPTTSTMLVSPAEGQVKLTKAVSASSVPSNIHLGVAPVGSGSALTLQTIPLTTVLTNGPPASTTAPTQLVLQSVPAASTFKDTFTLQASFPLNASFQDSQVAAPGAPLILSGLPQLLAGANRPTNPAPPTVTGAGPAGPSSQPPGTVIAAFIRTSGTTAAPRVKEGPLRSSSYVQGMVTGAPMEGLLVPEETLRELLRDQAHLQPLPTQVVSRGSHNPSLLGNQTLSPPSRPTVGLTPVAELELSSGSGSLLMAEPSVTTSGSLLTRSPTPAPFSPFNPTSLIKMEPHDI
Chain of HSF1 (Q00613 whole entry): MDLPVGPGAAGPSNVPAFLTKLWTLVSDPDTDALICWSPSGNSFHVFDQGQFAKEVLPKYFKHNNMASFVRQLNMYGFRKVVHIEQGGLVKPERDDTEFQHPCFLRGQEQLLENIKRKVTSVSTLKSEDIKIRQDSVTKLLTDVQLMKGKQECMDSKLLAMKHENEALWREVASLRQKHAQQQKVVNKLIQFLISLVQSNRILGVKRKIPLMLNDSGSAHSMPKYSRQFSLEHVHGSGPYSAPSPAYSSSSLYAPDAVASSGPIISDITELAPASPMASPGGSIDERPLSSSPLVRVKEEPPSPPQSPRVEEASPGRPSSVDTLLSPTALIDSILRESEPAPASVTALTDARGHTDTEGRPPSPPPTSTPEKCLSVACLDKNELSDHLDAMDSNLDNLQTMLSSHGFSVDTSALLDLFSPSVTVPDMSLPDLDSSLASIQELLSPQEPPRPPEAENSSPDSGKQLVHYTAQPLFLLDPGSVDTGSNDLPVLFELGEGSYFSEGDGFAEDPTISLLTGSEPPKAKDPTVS
Chain of ETV6 (P41212 whole entry): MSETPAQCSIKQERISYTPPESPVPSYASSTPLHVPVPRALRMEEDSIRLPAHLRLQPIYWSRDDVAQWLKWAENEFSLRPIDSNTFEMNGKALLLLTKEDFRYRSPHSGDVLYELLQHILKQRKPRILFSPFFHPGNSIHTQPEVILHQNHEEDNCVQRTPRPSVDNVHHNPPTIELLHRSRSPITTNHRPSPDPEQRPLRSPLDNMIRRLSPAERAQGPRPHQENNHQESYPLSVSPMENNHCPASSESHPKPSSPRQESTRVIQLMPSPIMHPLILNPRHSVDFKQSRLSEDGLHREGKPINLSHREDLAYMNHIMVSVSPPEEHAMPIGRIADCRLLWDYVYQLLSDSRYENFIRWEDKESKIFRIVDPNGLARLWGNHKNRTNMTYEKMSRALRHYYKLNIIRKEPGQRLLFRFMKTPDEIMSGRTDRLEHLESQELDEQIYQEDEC
Chain of ETV5 (P41161 whole entry): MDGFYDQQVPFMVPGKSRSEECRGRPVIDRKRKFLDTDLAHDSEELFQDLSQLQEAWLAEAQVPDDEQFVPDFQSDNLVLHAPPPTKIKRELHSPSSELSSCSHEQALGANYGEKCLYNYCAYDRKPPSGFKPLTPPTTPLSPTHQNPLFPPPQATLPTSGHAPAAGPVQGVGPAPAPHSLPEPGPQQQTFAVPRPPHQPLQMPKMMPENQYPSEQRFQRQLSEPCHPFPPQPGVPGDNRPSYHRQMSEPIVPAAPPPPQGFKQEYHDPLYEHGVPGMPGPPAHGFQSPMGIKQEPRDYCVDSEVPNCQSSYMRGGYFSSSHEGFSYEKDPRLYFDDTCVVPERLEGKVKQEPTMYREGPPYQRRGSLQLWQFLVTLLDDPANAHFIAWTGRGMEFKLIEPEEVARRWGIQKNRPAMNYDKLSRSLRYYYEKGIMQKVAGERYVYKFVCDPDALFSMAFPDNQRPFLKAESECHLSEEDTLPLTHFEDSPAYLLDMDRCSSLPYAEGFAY

Sequence: CCCGAA
- binding signal (FEV): 1.37 fold enrichment (6-mer frequency, TF over GST control)
- binding signal (ETV5): 1.36 fold enrichment (6-mer frequency, TF over GST control)
- binding signal (HSF1): 2.56 fold enrichment (6-mer frequency, TF over GST control)
- binding signal (SPIC): 1.45 fold enrichment (6-mer frequency, TF over GST control)
- binding signal (ELF4): 1.37 fold enrichment (6-mer frequency, TF over GST control)
- binding signal (ELK4): 1.34 fold enrichment (6-mer frequency, TF over GST control)
- binding signal (ETV2): 1.29 fold enrichment (6-mer frequency, TF over GST control)
- binding signal (ELF3): 1.47 fold enrichment (6-mer frequency, TF over GST control)
- binding signal (CRX): 1.61 fold enrichment (6-mer frequency, TF over GST control)
- binding signal (ETV1): 1.29 fold enrichment (6-mer frequency, TF over GST control)
- binding signal (ERF): 1.48 fold enrichment (6-mer frequency, TF over GST control)
- binding signal (ETV3L): 1.35 fold enrichment (6-mer frequency, TF over GST control)
- binding signal (ETS2): 1.37 fold enrichment (6-mer frequency, TF over GST control)
- binding signal (SPDEF): 1.31 fold enrichment (6-mer frequency, TF over GST control)
- binding signal (ETV7): 1.26 fold enrichment (6-mer frequency, TF over GST control)
- binding signal (ELF5): 1.32 fold enrichment (6-mer frequency, TF over GST control)
- binding signal (ETV3): 1.33 fold enrichment (6-mer frequency, TF over GST control)
- binding signal (ETV6): 1.36 fold enrichment (6-mer frequency, TF over GST control)
